# Measured values reported in PubChem BioAssay (NCATS).
# Results filed as inconclusive are left out. A call without a number means that no potency is given here. Activity calls are given as the source filed them. Calls follow the shape of the dose curve; as a rule, active = well fitted curve in the direction sought with a large enough effect; inconclusive = small, poorly fitted or top-dose-only effect, or another doubt; inactive = no such curve, though single readings can be large; an effect the other way counts as inactive or inconclusive.
# Assays:
# [1] = target: Aldehyde dehydrogenase, mitochondrial (Homo sapiens) (UniProt P05091); test: qHTS for Inhibitors of the Aldehyde Dehydrogenase Family (ALDH2) Primary screen (AID 2061308); also: nearly all actives have a fitted effect of over 55% in size
# [2] = target: Retinaldehyde dehydrogenase 3 (Homo sapiens) (UniProt P47895); test: qHTS for Inhibitors of the Aldehyde Dehydrogenase Family (ALDH1A3) Primary screen (AID 2061315)
SMILES,Potency [1],Potency [2]
Cc1cn(-c2cccc(NC(=O)c3ccc(C)c(Nc4nccc(-c5cccnc5)n4)c3)c2)cn1,inactive,inactive
COc1ccc(C2Nc3ccccc3C(=O)N2Cc2ccccc2)cc1COc1cccc(C)c1 (stereo not drawn),inactive,inactive
O=C1CCc2cc(S(=O)(=O)Nc3ccc(-c4ccccc4)cc3)ccc2N1,inactive,inactive
O=C(Nc1ccc(-n2cncn2)c(F)c1)Nc1nnc(-c2ccncc2)s1,inactive,inactive
c1csc(CNc2ncnc3ccc(-c4ccc5c(c4)OCO5)cc23)c1,inactive,inactive
Cc1ccc(CCCn2c(CCNC(=O)C3CCCCC3)nc3ccccc32)cc1,inactive,inactive
CC1(C)CC(C(=O)Nc2ccc([S+](=O)([O-])Nc3nccs3)cc2)C1,inactive,inactive
O=[S+]([O-])(Nc1nccs1)c1ccc(NCc2ccc(Cl)c(Cl)c2)cc1,inactive,inactive
Cc1ccc(NS(=O)(=O)c2cc3c(cc2NCCO)NC(=O)CC3)cc1C,inactive,inactive
Cc1cc(NS(=O)(=O)c2ccc(NC(=O)Cc3ccc(C)c(F)c3)cc2)no1,inactive,inactive
O=C(/C=C/c1ccc(Cl)cc1)Nc1cccc([S+](=O)([O-])Nc2ccccc2F)c1,inactive,inactive
Cc1cc(C)nc(NC(=S)N2CCN(c3ccc4cnccc4c3)CC2)c1,inactive,inactive
Cc1ccc(OCCn2c(CCNC(=O)OC(C)(C)C)nc3ccccc32)cc1,inactive,inactive
Cc1ccc(-c2cc(C(=O)Nc3ccc(S(C)(=O)=O)cc3)c3ccccc3n2)cc1C,inactive,inactive
